Many of the other results were omitted from the sample, so hits are more common in it than they were.
HEK293 cAMP ctrl: parental HEK293 cAMP activation (counter-screen) | Potency, µM (titrated, usually from 57.1 µM), inactives show at the highest dose activation, actives largely listed as activators | 2.5% of 73,000 active | parental HEK293 CNG cAMP sensor, membrane potential fluorescence; also: % of control where 0% means no effect; nearly all actives have a fitted effect of over 55% in size
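Parental HEK 293 cells stably expressing a modified CNG channel (no TSHR) report cAMP rise as membrane depolarization. Membrane potential dye with 100 uM RO 20-1724 was loaded for 60 min at room temperature, then compound added for 30 min; fluorescence read at 590 nm.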
TSHR ag: agonists of human thyroid stimulating hormone receptor. Potency, µM (top dose mostly 57.1 µM), for the others: at the highest dose activation, usual class: activators. P16473. HEK293-CNG-TSHR cells (CNG channel as cAMP sensor), membrane potential dye, cAMP. AID 926. 0.48% of 73,000 active; active = well fitted activation curve with a large enough effect in the main read-out, with a control signal flat, not every such curve was filed as active; inconclusive = small, poorly fitted or top-dose-only effect, or a change in a side signal; inactive = no such curve, though single readings can be large or run the other way; % of control where 0% means no effect;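 also: the control signal comes from parental cells without the receptor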
Target sequence (P16473 whole entry, looked up): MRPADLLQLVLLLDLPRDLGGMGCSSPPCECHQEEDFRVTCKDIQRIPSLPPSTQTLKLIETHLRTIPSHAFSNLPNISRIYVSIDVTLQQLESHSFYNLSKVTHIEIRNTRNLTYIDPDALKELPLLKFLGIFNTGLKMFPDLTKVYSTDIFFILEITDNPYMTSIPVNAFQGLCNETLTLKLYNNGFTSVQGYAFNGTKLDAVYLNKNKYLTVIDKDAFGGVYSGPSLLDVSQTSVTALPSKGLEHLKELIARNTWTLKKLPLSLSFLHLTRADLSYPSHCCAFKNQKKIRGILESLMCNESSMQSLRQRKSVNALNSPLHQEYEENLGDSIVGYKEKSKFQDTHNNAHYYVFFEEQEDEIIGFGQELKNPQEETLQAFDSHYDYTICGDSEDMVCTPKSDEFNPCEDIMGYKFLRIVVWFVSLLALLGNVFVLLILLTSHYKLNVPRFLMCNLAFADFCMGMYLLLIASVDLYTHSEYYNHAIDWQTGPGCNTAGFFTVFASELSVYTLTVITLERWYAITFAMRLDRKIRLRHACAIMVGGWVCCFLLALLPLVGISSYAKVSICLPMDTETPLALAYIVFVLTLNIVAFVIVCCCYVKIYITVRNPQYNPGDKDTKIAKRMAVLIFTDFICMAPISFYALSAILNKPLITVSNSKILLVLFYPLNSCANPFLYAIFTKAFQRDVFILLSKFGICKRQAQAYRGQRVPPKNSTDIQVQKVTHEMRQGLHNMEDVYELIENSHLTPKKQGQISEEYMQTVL
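cAMP rise detected as CNG-channel membrane depolarization by fluorescent dye (emission 590 nm), 30 min after compound, following 60 min dye loading containing 100 uM RO 20-1724 at room temperature. Cells: TSHR/CNG HEK 293, with parental CNG HEK 293 as control.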
Imprint erasure: inducers of genomic imprint erasure in mouse ES cells; Potency, µM (highest dose often 60.7 µM), for the others: at the highest dose activity change, positive = activation, hits mostly activators; 0.02% of 110,000 active; mouse ES Peg3-LacZ reporter, beta-gal luminescence, 40 h; AID 1948
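Each well holds 300 Peg3LacZ-Neo (maternal) female ES cells incubated 40 h at 37C, 5% CO2. LacZ is measured by BetaGlo luminescence, with AC50 and maximum efficacy derived from dose-response curves.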
Numbers without * were called inactive; ? = inconclusive; · = no result given; ! = not active in a repeat; [ ] = remark or other dose. Unless noted, calls follow the shape of the dose curve; as a rule, active = well fitted activation curve with a large enough effect; inconclusive = small, poorly fitted or top-dose-only effect; inactive = no such curve, though single readings can be large or run the other way. Potency is read from the fitted curve at half-maximal effect.

SMILES | HEK293 cAMP ctrl | TSHR ag | Imprint erasure
CC1=C2[C@H](/C=C(\C)C(=O)O)CC[C@@H](C)[C@H]2CC1 | ? | ? | -6.5%
CCCC/C=C/C(NC(=O)c1ccc(C(=O)OC)cc1)c1ccccc1 (centres undefined) | 25.1µM* | ? | -8.0%
CCCCC(C)(O)C/C=C/[C@H]1[C@H](O)CC(=O)[C@@H]1CCCCCCC(=O)OC (some centres undefined) | · | · | 11.9%
COC(=O)CCC(=O)Nc1ccc(NC(=O)CCC(=O)OC)cc1 | 0.9% | -1.9% | ·
O=C(Nc1ccccc1Cl)N1CCN(c2ccc3nnc(-c4ccccc4)n3n2)CC1 | 3.4% | -0.9% | -39.8%
CCOC(=O)c1c(C)noc1CP(=O)(c1ccccc1)c1ccccc1 | 12.6µM* | ? | 4.8%
Cc1ccc(CC(=O)Nc2c(C(=O)N3CCN(c4ccccc4F)CC3)oc3ccccc23)cc1 | · | · | -12.2%[10.9 µM]
CCOc1ccc(C(C)=O)cc1CSc1nnc(-c2cccs2)n1CC1CCCO1 (centres undefined) | 10µM* | ? | -9.4%
CCC(c1nnnn1C(C)C)N1CCN(C2CCCC2)CC1 (centres undefined) | ? | ? | -9.6%
N#Cc1c(NC(=O)CSC2=NCCS2)sc2c1CCCC2 | ? | ? | -5.5%
COC(=O)C/C=C\[C@@H](C)[C@@H](/C=N\O[C@@H](C)CN1CCCc2nc(C)c(C)cc21)OC | 24.0%[11.4 µM] | 7.7%[11.4 µM] | ·
COc1ccc2c(c1)c(CC(=O)N1CCOCC1)c(C)n2C(=O)c1ccc(Cl)cc1 | 39.8µM*! | ? | -15.5%
CNc1nc(-c2cccc(NS(C)(=O)=O)c2)nc2ccccc12 | 6.4% | -1.2% | 2.9%
CC1=C(C(=O)OCc2ccccc2)C(C2CC2)NC(=O)N1CCCCCC(=O)O (centres undefined) | 20µM* | ? | -26.6%
COc1ccc(C2c3c(-c4cc(Cl)c(C)cc4O)n[nH]c3C(=O)N2Cc2cccnc2)cc1OC (centres undefined) | 9.5% | 7.94µM* | -17.0%
CC(=O)Nc1ccc(-c2nnc(SCC(=O)c3ccc([N+](=O)[O-])cc3)o2)cc1 | · | · | -12.7%[10.9 µM]
CCOc1ccccc1CN(CCc1ccc2c(c1)OCO2)Cc1ccccn1 | 15.8µM* | ? | -19.2%
CCC(C)NC(=O)C1CCCN(S(=O)(=O)c2ccc(-n3cnnn3)cc2)C1 (centres undefined) | 4.1% | 9.6% | -7.0%
O=C(CSc1nc2c([nH]c3ccccc32)c(=O)n1-c1ccc(Cl)cc1)N1CCCCCC1 | · | · | 10.8%[10.9 µM]
COc1ccc(-n2nnc(-c3nsc(NC(=O)c4cccs4)n3)c2C)cc1OC | · | · | -3.9%[10.9 µM]
O=C(NCCCN1CCCCC1)c1sc2ncccc2c1-n1cccc1 | · | · | -8.2%[10.9 µM]
COc1ccc(S(=O)(=O)NCCSc2ccc(C)cc2)cc1OC | ? | ? | -15.6%
Cc1ccc(S(=O)(=O)N2CCC(C(=O)N3CCC[C@H]3C(=O)NCc3ccco3)CC2)cc1 | 6.0% | 8.0% | -11.6%
CCN(CC)S(=O)(=O)c1cccc(-c2nnc(SCCOc3ccccc3)o2)c1 | 7.94µM* | ? | -22.1%
Cc1cc(C)n(-c2ccc(C(=O)OCc3nnc(-c4ccccc4)o3)cc2)n1 | 31.6µM* | ? | -17.4%
SMILES | HEK293 cAMP ctrl | TSHR ag | Imprint erasure
COc1ccc2c(c1)c(=O)c(C(=O)c1ccc(C)cc1)cn2Cc1ccccc1F | · | · | -7.5%[10.9 µM]
COC(=O)[C@@]1(Cc2ccc(F)cc2)[C@H]2c3cc(C(=O)N4CCCC4)n(Cc4cccc5ccccc45)c3C[C@H]2CN1C(=O)c1ccccc1 | ? | ? | -12.9%
COC(=O)[C@@]1(Cc2ccc(OC)cc2)[C@H]2c3cc(C(=O)N4CCCC4)n(CCn4cc([N+](=O)[O-])nc4C)c3C[C@H]2CN1C(=O)c1ccccc1 | -0.4% | 0.6% | -8.8%
CCCCOn1c(C)c(C(=O)OCC)c2c3nonc3ccc21 | 12.6µM* | ? | -16.0%
Cc1nc2nc(NC(=O)CC(C)C)[nH]n2c(=O)c1Cc1ccccc1 | · | · | -8.5%[10.9 µM]
COc1cccc(C2NC(C(=O)O)CCC2C)c1 (centres undefined) | -3.6%[11.4 µM] | 2.1%[11.4 µM] | ·
CSc1nnc2c3cc(F)ccc3n(Cc3ccccc3)c2n1 | 29.2% | 22.1% | -3.5%
CSC(=[SH+])N=N/C(=C1/C=CC=CN1)c1ccccn1.[Cu][Br] | · | · | -64.9%[10.9 µM]
COC(=O)c1cc(CSc2nnc(-c3ccccc3)c(-c3ccccc3)n2)oc1C | 19.6% | 4.9% | -17.9%
Cc1nonc1NC(=O)CSc1nc2cc(Cl)ccc2c2c1CCCC2 | ? | ? | 14.7%
Cc1occc1-c1nnc(SCC(=O)c2ccc(F)cc2)n1Cc1ccco1 | -0.7% | 4.2% | 10.6%
CCc1ccc(C(=O)c2cn(CC(=O)Nc3ccc4c(c3)OCO4)c3ccc(CC)cc3c2=O)cc1 | · | · | -26.9%[10.9 µM]
CCOc1ccccc1CN(Cc1ccco1)S(=O)(=O)c1ccc(-n2cnnn2)c(OC)c1 | 10µM* | ? | -17.0%
CCc1ccc(-c2cn3nc(CC)sc3n2)cc1 | · | · | -12.4%[10.9 µM]
O=C(NCCCNCCCNC(=O)c1ccccn1)c1ccccn1 | 1.7% | 3.2% | -14.7%
CCc1ccc(OCC(=O)N(Cc2ccco2)Cc2ccco2)cc1 | · | · | -7.0%[10.9 µM]
CC1=C(c2ccc(F)cc2)S(=O)(=O)NC1=NCc1ccccc1Cl | · | · | 6.8%[10.9 µM]
Cc1ccc(C2C3CSCC=C3C(C#N)=C(N)C2(C#N)C#N)cc1 (centres undefined) | -1.9% | 25.1µM* | -19.2%
COc1ccc(CCNC(=O)CCn2c(=O)c3ccccc3n(CC(=O)Nc3ccccc3F)c2=O)cc1OC | · | · | -7.5%[10.9 µM]
O=C(COC(=O)c1ccccc1NC(=O)c1ccco1)NCCC1=CCCCC1 | 25.1µM* | ? | -27.1%
COc1ccc(C(=O)c2coc3ccc(O)c(CN(C)C)c23)cc1 | 31.6µM* | ? | 7.8%
O=c1cc(CSc2nnc(COc3ccc(Cl)cc3)o2)c2ccccc2[nH]1 | 25.1µM* | ? | 1.7%
Cc1cccc(NC(=O)c2oc3ccccc3c2NC(=O)Cc2coc3c(C)c(C)ccc23)c1 | · | · | -5.1%[10.9 µM]
CCN(c1cccc(C)c1)S(=O)(=O)c1c(C)nc2sc(C)cn2c1=O | · | · | -21.2%[10.9 µM]
CNCC[C@H](Oc1ccccc1C)c1ccccc1 | 10.7% | 20.1% | ·
SMILES | HEK293 cAMP ctrl | TSHR ag | Imprint erasure
COC(=O)c1ccc(CSc2nc(-c3ccccc3)cs2)o1 | 39.8µM* | ? | -28.7%
COCc1cc(C)n(CC(=O)Nc2ccc(NC(C)=O)cc2)c(=O)c1C#N | · | · | 9.8%[10.9 µM]
Cc1nc2nc(SCC(=O)NCc3ccccc3)nn2c(C)c1Cc1ccccc1Cl | · | · | 5.9%[10.9 µM]
Clc1ccc(OCc2nn3c(-c4ccncc4)nnc3s2)cc1 | 31.6µM* | ? | ?
CCOc1ccc(N(C)C(=O)C2CCN(S(=O)(=O)c3c(C)noc3/C=C/c3ccc(C)cc3)CC2)cc1 | · | · | -10.4%[10.9 µM]
Fc1ccc(Br)cc1C1C=C(c2ccc(Br)s2)Nc2ncnn21 (centres undefined) | ? | ? | -35.7%
CC(=O)c1sc(NC(=O)C=C(C)C)nc1C | 1.5% | -5.0% | -66.2%
COC(=O)COc1ccc(S(=O)(=O)NCc2ccco2)cc1Cl | 0.0% | 5.3% | 2.9%
O=C1CCc2cc(OCCCCc3nnnn3C3CCCCC3)ccc2N1 | ? | 25.1µM* | -17.4%
COc1ccc(CCNC(=O)CCn2c(=O)c3ccccc3n(Cc3cc(C)ccc3C)c2=O)cc1OC | · | · | -8.6%[10.9 µM]
COc1cc(S(=O)(=O)N(Cc2ccco2)C2CCCC2)ccc1-n1cnnn1 | ? | ? | -2.1%
